# According to PubChem BioAssay (EPA / NIEHS):
# Several values for one entry are separate records, joined by “and”; a condition that tells them apart may be missing. Equal values may be shown once. Inconclusive results are not listed. A structure can be active in one record and inactive in another. Activity calls are given as the source filed them. Rule for the calls: active = hit-call score of the fitted dose curve at least 0.9, where 1 is the maximum; inconclusive = response in the unintended direction; inactive = score below 0.9.
# Legend:
# [1] = target: rat Constitutive Nitric Oxide Synthase (CNOS), Nos1 (gene 24598) (UniProt P29476); assay: NVS_ENZ_rCNOS: NovaScreen (NVS) Enzymatic Assay for rat Constitutive Nitric Oxide Synthase (CNOS) (AID 2283236)
# Summary of the method: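 Enzyme activity in rat brain membrane preparation, read 1 h after dosing by filter-based radiometric scintillation counting. Primary screen in duplicate at 25 uM; actives (e.g., ≥30% inhibition) then run in concentration-response up to 50 uM.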
# [2] = system: rat Monoamine Oxidase, MAO-A, Central (MAOAC), gene 29253; assay: NVS_ENZ_rMAOAC: NovaScreen (NVS) Enzymatic Assay for rat Monoamine Oxidase, MAO-A, Central (MAOAC) (AID 2283243);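 note: potency refers to inhibition seen as signal drop below DMSO baseline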
# Summary of the method: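 Rat brain tissue extract served as the cell-free enzyme source; activity was measured by radiometric scintillation counting 1.5 hours after compound addition. Loss of signal relative to DMSO baseline indicated inhibition; primary screen at 25 uM in duplicate.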
# [3] = target: human Serotonin, 5-Hydroxytryptamine Receptor 5A (5HT5A), HTR5A (gene 3361) (UniProt P47898); assay: NVS_GPCR_h5HT5A: NovaScreen (NVS) G Protein-Coupled Receptor Assay for human Serotonin, 5-Hydroxytryptamine Receptor 5A (5HT5A) (AID 2283251)
# Summary of the method: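 Cell-free radioligand displacement binding on HEK293-derived membrane protein, 1 h incubation, filter-based scintillation counting. Primary screen in duplicate at 25 uM, actives followed in concentration series; loss of signal fitted versus DMSO.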
# [4] = target: guinea pig Opioid, Kappa 1 Receptor (OpiateK), OPRK1 (gene 100135587) (UniProt P41144); assay: NVS_GPCR_gOpiateK: NovaScreen (NVS) G Protein-Coupled Receptor Assay for guinea pig Opioid, Kappa 1 Receptor (OpiateK) (AID 2283252);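 note: radioligand displacement from kappa opioid receptor in guinea pig cerebellar membranes; active means reduced radioligand binding relative to DMSO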
# Summary of the method: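 Guinea pig cerebellar membranes, radioligand displacement with filter-based scintillation counting, 2 h after dosing. Primary screen single concentration 25 uM in duplicate; actives retested in concentration series; loss of binding fitted versus DMSO.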
# [5] = target: human Serotonin, 5-Hydroxytryptamine Receptor 7 (5HT7), HTR7 (gene 3363) (UniProt P34969); assay: NVS_GPCR_h5HT7: NovaScreen (NVS) G Protein-Coupled Receptor Assay for human Serotonin, 5-Hydroxytryptamine Receptor 7 (5HT7) (AID 2283255);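 note: hits reduce specific radioligand binding relative to DMSO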
# Summary of the method: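 Radioligand displacement on membranes from CHO cells expressing human 5HT7, 1 h incubation, filter-based scintillation counting. Primary screen used a single 25 uM concentration in duplicate; actives were followed up in concentration series.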
# [6] = target: human Serotonin, 5-Hydroxytryptamine Receptor 6 (5HT6), HTR6 (gene 3362) (UniProt P50406); assay: NVS_GPCR_h5HT6: NovaScreen (NVS) G Protein-Coupled Receptor Assay for human Serotonin, 5-Hydroxytryptamine Receptor 6 (5HT6) (AID 2283253)
# Summary of the method: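 Radioligand binding to 5HT6 in HEK293-derived membranes, cell-free, 1 h after dosing; bound ligand measured by filter-based scintillation counting. Primary screen in duplicate at 25 uM; actives retested in concentration series.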
# [7] = system: guinea pig Muscarinic, Peripheral (Mperiperal) Receptor, Non-selective Binding, gene 100379235; assay: NVS_GPCR_gMPeripheral_NonSelective: NovaScreen (NVS) G Protein-Coupled Receptor Assay for guinea pig Muscarinic, Peripheral (Mperiperal) Receptor, Non-selective Binding (AID 2283250)
# Summary of the method: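 Guinea pig bladder membranes, radioligand binding read 1 h after dosing by filter scintillation counting; loss of signal vs DMSO. Primary duplicate screen at 25 uM, then concentration-response up to 50 uM.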
# [8] = target: sheep Cyclooxygenase-1 (Cox1), PTGS1 (gene 443551) (UniProt P05979); assay: NVS_ENZ_oCOX1: NovaScreen (NVS) Enzymatic Assay for sheep Cyclooxygenase-1 (Cox1) (AID 2283239);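 note: actives reduce cyclooxygenase activity so potencies are for inhibitors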
# Summary of the method: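 COX1 from ovine seminal vesicles, activity read colorimetrically about 0.66 h after dosing. Primary screen in duplicate at 25 uM; actives retested in concentration series; loss of signal fitted versus DMSO.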
# [9] = target: rat Catechol-O-Methyl Transferase (COMT), Comt (gene 24267) (UniProt P22734); assay: NVS_ENZ_rCOMT: NovaScreen (NVS) Enzymatic Assay for rat Catechol-O-Methyl Transferase (COMT) (AID 2283235)
# Summary of the method: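 Cell-free enzyme activity with protein extracted from rat dorsal striatum, measured by HPLC with absorbance detection. Compounds screened at 25 uM in duplicate; actives then run in concentration-response up to 50 uM, loss of signal versus DMSO.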
# [10] = target: rat Adenylate Cyclase, Forskolin Stimulated, Adcy5 (gene 64532) (UniProt Q04400); assay: NVS_ENZ_rACFSKBinding: NovaScreen (NVS) Enzymatic Assay for rat Adenylate Cyclase, Forskolin Stimulated (AID 2283232)
# Summary of the method: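 Rat forebrain membrane preparation, cell-free, read 1 h after dosing by filter-based scintillation counting. Primary screen in duplicate at 25 uM; actives (e.g. ≥30% inhibition) rerun in concentration-response up to 50 uM; fit versus DMSO.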
# [11] = system: rat Monoamine Oxidase, MAO-A, Peripheral (MAOAP), gene 29253; assay: NVS_ENZ_rMAOAP: NovaScreen (NVS) Enzymatic Assay for rat Monoamine Oxidase, MAO-A, Peripheral (MAOAP) (AID 2283237)
# Summary of the method: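 Rat liver mitochondrial membranes served as the MAO-A source, with enzyme activity measured by radiometric scintillation counting 1.17 hours after dosing. Loss of signal was fitted against DMSO; primary screen used 25 uM in duplicate, follow-up used concentration series.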
# [12] = target: rat Monoamine Oxidase, MAO-B, Peripheral (MAOBP), Maob (gene 25750) (UniProt P19643); assay: NVS_ENZ_rMAOBP: NovaScreen (NVS) Enzymatic Assay for rat Monoamine Oxidase, MAO-B, Peripheral (MAOBP) (AID 2283242)
# Experimental: NVS_ENZ_rMAOBP is a biochemical, single-readout assay that uses extracted gene-proteins from Rat brain in a tissue-based cell-free assay. Measurements were taken 1.17 hours after chemical dosing in a 96-well plate.NVS_ENZ_rMAOBP is one of one assay component(s) measured or calculated from the NVS_ENZ_rMAOBP assay. It is designed to make measurements of enzyme activity, a form of enzyme reporter, as detected with scintillation counting signals by Lysate-based radiodetection technology.Data from the assay component NVS_ENZ_rMAOBP was analyzed into 1 assay endpoint. This assay endpoint, NVS_ENZ_rMAOBP, was analyzed in the positive analysis fitting direction relative to DMSO as the negative control and baseline of activity. Using a type of enzyme reporter, loss-of-signal activity can be used to understand changes in the enzymatic activity as they relate to the gene Maob. Furthermore, this assay endpoint can be referred to as a primary readout, because this assay has produced multiple assay endpoints where this one serves a enzymatic activity function. To generalize the intended target to other relatable targets, this assay endpoint is annotated to the oxidoreductase intended target family, where the subfamily is monoamine oxidase.
# Binding assays used specific radioligands (tritiated, iodinated) with non-radioactive competitive displacement ligands in agonist or antagonist protocols (as indicated) and various reference compounds and inhibitors to titrate specific binding to receptors and transporters. Most enzyme assays (CYPs, kinases, phosphatases, proteases, HDACs) used recombinant protein and specific substrates (fluorescence mostly, some colorimetric and radioactive) and inhibitors, followed by a biochemical separation of substrate and product. All assays for the biochemical HTS were initially run in duplicate at a single concentration (10 uM for CYP450 assays and 25 uM for all others). […]
# [13] = target: rat Monoamine Oxidase, MAO-B, Central (MAOBC), Maob (gene 25750) (UniProt P19643); assay: NVS_ENZ_rMAOBC: NovaScreen (NVS) Enzymatic Assay for rat Monoamine Oxidase, MAO-B, Central (MAOBC) (AID 2283238)
# Summary of the method: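 MAO-B activity in rat brain tissue preparation, cell-free, measured radiometrically by scintillation counting 1.17 h after dosing. Screened in duplicate at 25 uM; actives then in concentration-response up to 50 uM. Loss of signal versus DMSO scored.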
# [14] = target: rat Acetylcholinesterase (AChE), Ache (gene 83817) (UniProt P37136); assay: NVS_ENZ_rAChE: NovaScreen (NVS) Enzymatic Assay for rat Acetylcholinesterase (AChE) (AID 2283233)
# Summary of the method: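 Rat brain membrane acetylcholinesterase activity measured colorimetrically 0.33 h after compound addition, loss of signal relative to DMSO. Primary screen in duplicate at 25 uM; actives re-run as concentration-response with 50 uM top concentration.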
# [15] = system: guinea pig Leukotriene B4 Receptor (LTB4), gene 100379538; assay: NVS_GPCR_gLTB4: NovaScreen (NVS) G Protein-Coupled Receptor Assay for guinea pig Leukotriene B4 Receptor (LTB4) (AID 2283247)
# Summary of the method: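 Radioligand displacement on guinea pig spleen membranes, filter-based scintillation counting 2 h after dosing. Primary duplicate single point at 25 uM; hits over threshold (e.g. 30% inhibition) run in concentration-response up to 50 uM, DMSO baseline.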
# [16] = target: guinea pig Leukotriene D4 Receptor (LTD4), CYSLTR1 (gene 100135514) (UniProt Q2NNR5); assay: NVS_GPCR_gLTD4: NovaScreen (NVS) G Protein-Coupled Receptor Assay for guinea pig Leukotriene D4 Receptor (LTD4) (AID 2283248)
# Summary of the method: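 Radioligand displacement on guinea pig lung membranes, 1 h incubation, filtration and scintillation counting; DMSO as negative control. Duplicate 25 uM primary screen, then singleton concentration-response up to 50 uM.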
# Chain of sheep Cyclooxygenase-1 (Cox1), PTGS1 (gene 443551) (P05979 whole entry, looked up): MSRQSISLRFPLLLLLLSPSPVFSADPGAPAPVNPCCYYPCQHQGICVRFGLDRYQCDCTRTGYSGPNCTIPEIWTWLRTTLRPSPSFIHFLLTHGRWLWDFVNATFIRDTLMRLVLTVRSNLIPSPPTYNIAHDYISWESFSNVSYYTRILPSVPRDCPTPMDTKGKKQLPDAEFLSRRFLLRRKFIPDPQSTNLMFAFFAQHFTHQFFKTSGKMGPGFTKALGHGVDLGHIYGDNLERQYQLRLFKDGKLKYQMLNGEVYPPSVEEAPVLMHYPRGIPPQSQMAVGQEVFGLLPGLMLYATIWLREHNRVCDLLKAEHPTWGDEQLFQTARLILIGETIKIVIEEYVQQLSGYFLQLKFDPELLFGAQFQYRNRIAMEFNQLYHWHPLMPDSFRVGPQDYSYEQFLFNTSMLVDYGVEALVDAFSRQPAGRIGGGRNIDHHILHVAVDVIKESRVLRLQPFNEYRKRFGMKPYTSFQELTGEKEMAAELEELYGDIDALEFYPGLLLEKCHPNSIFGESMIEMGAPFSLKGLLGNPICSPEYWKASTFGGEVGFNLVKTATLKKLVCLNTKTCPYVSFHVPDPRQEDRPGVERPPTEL
# Chain of guinea pig Leukotriene D4 Receptor (LTD4), CYSLTR1 (gene 100135514) (Q2NNR5 whole entry, looked up): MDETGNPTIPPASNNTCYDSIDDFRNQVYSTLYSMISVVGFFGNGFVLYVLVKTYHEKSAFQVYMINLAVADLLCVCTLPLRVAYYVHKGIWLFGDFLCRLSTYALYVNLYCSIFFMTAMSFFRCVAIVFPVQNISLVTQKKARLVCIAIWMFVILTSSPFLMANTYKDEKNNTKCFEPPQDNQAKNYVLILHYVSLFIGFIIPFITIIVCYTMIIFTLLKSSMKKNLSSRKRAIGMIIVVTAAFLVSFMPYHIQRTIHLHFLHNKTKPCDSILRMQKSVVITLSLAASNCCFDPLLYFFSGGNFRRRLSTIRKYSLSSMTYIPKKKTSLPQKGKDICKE
# Chain of human Serotonin, 5-Hydroxytryptamine Receptor 7 (5HT7), HTR7 (gene 3363) (P34969 whole entry, looked up): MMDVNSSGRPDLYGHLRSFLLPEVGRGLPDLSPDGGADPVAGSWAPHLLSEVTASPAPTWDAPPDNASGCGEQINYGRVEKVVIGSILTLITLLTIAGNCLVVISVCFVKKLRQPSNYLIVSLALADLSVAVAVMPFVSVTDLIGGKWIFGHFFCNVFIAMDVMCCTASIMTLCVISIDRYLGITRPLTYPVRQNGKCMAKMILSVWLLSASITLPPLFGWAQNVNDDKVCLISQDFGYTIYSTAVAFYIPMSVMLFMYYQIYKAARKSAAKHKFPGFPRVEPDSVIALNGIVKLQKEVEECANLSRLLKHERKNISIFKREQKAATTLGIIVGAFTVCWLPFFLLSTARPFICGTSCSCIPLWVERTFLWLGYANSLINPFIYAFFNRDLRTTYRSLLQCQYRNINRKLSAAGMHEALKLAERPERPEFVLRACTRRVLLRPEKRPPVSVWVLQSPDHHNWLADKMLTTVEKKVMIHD
# Chain of rat Constitutive Nitric Oxide Synthase (CNOS), Nos1 (gene 24598) (P29476 whole entry, looked up): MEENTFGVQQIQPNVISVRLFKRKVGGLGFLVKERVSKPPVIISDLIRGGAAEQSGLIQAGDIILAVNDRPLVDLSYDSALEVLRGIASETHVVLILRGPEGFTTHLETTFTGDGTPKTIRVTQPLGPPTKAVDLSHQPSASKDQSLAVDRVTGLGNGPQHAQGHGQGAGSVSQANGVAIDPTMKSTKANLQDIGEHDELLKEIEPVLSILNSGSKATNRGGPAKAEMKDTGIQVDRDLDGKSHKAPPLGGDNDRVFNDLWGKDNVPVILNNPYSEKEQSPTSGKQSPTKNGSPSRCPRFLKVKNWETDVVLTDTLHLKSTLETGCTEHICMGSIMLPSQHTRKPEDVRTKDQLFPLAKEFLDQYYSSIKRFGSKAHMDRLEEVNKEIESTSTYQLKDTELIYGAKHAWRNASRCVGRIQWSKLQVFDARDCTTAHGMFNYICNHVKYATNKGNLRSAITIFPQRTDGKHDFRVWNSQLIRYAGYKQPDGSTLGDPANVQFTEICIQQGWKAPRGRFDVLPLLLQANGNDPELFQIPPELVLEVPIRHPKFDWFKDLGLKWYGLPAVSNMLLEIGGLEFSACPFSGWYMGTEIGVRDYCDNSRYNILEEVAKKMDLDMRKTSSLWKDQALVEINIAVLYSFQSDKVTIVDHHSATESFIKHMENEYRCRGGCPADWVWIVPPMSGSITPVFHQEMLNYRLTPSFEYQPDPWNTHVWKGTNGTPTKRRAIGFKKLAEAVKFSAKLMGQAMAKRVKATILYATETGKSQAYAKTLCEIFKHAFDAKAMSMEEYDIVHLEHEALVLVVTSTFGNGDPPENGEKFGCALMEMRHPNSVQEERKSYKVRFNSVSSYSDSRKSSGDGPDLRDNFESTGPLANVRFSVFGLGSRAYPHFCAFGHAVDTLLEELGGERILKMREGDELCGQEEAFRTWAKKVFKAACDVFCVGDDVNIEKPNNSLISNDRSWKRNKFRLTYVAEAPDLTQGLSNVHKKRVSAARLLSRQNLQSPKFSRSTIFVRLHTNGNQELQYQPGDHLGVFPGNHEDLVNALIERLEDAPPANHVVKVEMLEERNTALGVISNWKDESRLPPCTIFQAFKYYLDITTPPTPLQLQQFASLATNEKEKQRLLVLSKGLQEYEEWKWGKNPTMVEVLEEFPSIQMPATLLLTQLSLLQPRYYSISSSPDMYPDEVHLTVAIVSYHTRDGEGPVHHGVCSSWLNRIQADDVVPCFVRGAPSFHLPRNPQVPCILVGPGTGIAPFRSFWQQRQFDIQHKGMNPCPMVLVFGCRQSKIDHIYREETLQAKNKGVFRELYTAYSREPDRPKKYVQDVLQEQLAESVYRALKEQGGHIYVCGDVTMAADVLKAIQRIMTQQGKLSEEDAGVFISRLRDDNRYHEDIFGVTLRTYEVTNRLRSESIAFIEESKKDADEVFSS
# Chain of human Serotonin, 5-Hydroxytryptamine Receptor 5A (5HT5A), HTR5A (gene 3361) (P47898 whole entry, looked up): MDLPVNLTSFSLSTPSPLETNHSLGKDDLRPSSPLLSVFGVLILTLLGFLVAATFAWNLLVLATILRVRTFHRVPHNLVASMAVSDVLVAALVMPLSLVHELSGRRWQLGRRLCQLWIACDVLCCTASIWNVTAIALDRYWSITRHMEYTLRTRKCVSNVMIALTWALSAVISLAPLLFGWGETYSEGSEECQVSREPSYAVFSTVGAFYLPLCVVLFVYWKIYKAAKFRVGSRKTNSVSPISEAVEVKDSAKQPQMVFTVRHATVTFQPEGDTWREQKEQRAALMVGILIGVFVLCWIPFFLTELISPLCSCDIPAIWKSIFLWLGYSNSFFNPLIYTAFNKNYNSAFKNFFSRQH
# Chain of human Serotonin, 5-Hydroxytryptamine Receptor 6 (5HT6), HTR6 (gene 3362) (P50406 whole entry, looked up): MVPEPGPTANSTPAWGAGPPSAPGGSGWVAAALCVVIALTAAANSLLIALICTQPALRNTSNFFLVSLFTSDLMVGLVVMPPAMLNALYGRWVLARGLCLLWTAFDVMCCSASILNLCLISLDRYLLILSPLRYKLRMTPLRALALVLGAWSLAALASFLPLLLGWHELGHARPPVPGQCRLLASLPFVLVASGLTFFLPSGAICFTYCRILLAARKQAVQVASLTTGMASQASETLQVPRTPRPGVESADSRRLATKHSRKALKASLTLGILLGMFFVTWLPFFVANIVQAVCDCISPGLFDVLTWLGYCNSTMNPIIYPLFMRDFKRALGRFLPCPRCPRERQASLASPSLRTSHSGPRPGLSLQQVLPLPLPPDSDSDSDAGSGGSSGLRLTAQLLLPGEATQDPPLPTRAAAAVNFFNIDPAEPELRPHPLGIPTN
# Chain of rat Monoamine Oxidase, MAO-B, Peripheral (MAOBP), Maob (gene 25750) (P19643 whole entry, looked up): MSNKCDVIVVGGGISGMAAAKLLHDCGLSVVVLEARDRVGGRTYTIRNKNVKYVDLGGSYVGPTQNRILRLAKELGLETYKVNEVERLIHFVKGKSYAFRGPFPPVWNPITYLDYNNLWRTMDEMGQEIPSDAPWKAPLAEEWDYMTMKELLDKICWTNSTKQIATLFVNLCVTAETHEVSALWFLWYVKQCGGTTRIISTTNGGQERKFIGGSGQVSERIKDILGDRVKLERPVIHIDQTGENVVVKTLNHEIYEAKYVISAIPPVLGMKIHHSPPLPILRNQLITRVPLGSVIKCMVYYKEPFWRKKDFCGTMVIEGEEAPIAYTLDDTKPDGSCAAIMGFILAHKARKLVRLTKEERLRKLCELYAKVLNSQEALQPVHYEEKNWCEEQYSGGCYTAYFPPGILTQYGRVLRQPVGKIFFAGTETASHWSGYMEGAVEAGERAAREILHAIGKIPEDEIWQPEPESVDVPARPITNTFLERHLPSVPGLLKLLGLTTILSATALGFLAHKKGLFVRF
# Chain of rat Monoamine Oxidase, MAO-B, Central (MAOBC), Maob (gene 25750) (P19643 whole entry, looked up): as above
# Chain of rat Catechol-O-Methyl Transferase (COMT), Comt (gene 24267) (P22734 whole entry, looked up): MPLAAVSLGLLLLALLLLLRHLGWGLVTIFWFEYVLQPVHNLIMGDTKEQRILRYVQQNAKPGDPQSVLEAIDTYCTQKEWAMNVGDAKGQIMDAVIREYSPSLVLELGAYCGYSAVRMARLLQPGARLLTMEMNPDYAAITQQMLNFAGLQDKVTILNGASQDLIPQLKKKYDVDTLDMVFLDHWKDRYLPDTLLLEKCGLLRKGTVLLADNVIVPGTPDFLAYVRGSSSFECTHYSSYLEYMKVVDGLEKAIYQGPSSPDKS
smiles,measurement,setting,value
CCCN(CCOc1c(Cl)cc(Cl)cc1Cl)C(=O)n1ccnc1,outcome,[1],inactive
same,AC50,[2],8.15 µM (active)
same,outcome,[3],inactive
same,outcome,[4],inactive
same,AC50,[5],13.3 µM (active)
CCOCN(C(=O)CCl)c1c(C)cccc1CC,outcome,[4],inactive
same,outcome,[6],inactive
CCc1ccc(C(=O)NN(C(=O)c2cc(C)cc(C)c2)C(C)(C)C)cc1,outcome,[7],inactive
COC(=O)c1ccccc1CS(=O)(=O)NC(=O)Nc1nc(OC)cc(OC)n1,AC50,[2],25 µM (active)
CC1(c2ccc(Oc3ccccc3)cc2)OC(=O)N(Nc2ccccc2)C1=O (configuration not stated),outcome,[8],inactive
Cc1cc(C)nc(NC(=O)NS(=O)(=O)c2ccccc2C(=O)OC2COC2)n1,AC50,[1],2.58 µM (active)
O=C(O)COc1ccc(Cl)cc1Cl,outcome,[9],inactive
Oc1cc(Cl)ccc1Oc1ccc(Cl)cc1Cl,outcome,[10],inactive
same,outcome,[11],inactive
same,outcome,[8],inactive
same,outcome,[12],inactive
same,AC50,[2],38.9 µM (active)
same,outcome,[5],inactive
C#CCN1C(=O)COc2cc(F)c(N3C(=O)C4=C(CCCC4)C3=O)cc21,AC50,[13],25 µM (active)
same,AC50,[8],1.11 µM (active)
same,AC50,[2],6.93 µM (active)
N#Cc1c(Cl)c(Cl)c(Cl)c(C#N)c1Cl,AC50,[10],25 µM (active)
same,outcome,[14],inactive
same,outcome,[6],inactive
O=S(=O)(O)C(F)(F)C(F)(F)C(F)(F)C(F)(F)C(F)(F)C(F)(F)C(F)(F)C(F)(F)F,outcome,[8],inactive
same,AC50,[15],13.1 µM (active) [middle of 4 runs]
same,outcome,[15],inactive
same,AC50,[16],24 µM (active) [middle of 4 runs]
same,outcome,[16],inactive
same,AC50,[3],35.1 µM (active) and 11.6 µM (active) and 33.8 µM (active)
same,outcome,[3],inactive
same,AC50,[6],32.7 µM (active) and 42.8 µM (active)
same,AC50,[5],6.51 µM (active) and 25 µM (active) and 24 µM (active)
O=C1c2ccccc2C(=O)N1SC(Cl)(Cl)Cl,AC50,[1],2.25 µM (active)
same,outcome,[12],inactive
same,outcome,[7],inactive
same,outcome,[3],inactive
same,AC50,[6],16.3 µM (active)
CC(C)OC(=O)Nc1cccc(Cl)c1,outcome,[9],inactive
same,outcome,[13],inactive
O=S1OCC2C(CO1)C1(Cl)C(Cl)=C(Cl)C2(Cl)C1(Cl)Cl (configuration not stated),outcome,[3],inactive
CC1(C)C(C=C(Cl)Cl)C1C(=O)OC(C#N)c1ccc(F)c(Oc2ccccc2)c1 (configuration not stated),outcome,[5],inactive
